# Whole data set: some 33,000 sequences, median “E-score (-0.5 to 0.5)” near -0.04, cut for the highest 2% near 0.36. The list comes from a sample in which the highest values are over-represented; it also holds similar and randomly drawn sequences.
# Molecular target: T1, Hmlalpha2 (UniProt P0CY09)
# T1 sequence: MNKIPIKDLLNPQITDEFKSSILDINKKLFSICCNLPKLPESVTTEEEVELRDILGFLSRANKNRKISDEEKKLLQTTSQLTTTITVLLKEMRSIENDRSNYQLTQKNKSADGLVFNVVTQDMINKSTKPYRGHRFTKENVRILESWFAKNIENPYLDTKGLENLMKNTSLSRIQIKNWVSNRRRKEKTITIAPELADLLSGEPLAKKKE
# Experiment: PBM E-score (8-mer binding enrichment) (E-score (-0.5 to 0.5)); higher = stronger / more preferred TF binding
# Conditions: protein concentration: 200 nM; construct: GST-full length
# How it was run: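 Yeast transcription factors carrying a GST tag, as full-length proteins or DNA-binding domains, were produced by PURExpress in vitro transcription/translation. About 100-200 nM protein was applied to universal all-10-mer Agilent arrays, double-stranded by primer extension on fresh or once-stripped slides. Bound protein was detected with fluorescent anti-GST, and scans were normalised with masliner. The Universal PBM Analysis Suite gave each ungapped eight-base word, pooled with its reverse complement, an E-score, a modified Wilcoxon-Mann-Whitney statistic.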
row,Sequence,PBM E-score
1,ATCTACAA,0.307
2,ATCTTGTG,-0.0105
3,ACATGTAT,0.454
4,AGCTGCAA,-0.227
5,CCCGTGTC,0.168
6,CGTACATA,0.363
7,AATGTAGA,0.301
8,AGGTGTTG,-0.053
9,CTGTTTCC,-0.11
10,ACGCAAAC,0.125
11,CGTGTCAA,0.438
12,GGTTTACA,0.396
13,GCTTTAAA,0.095
14,ATGTATCG,0.323
15,CTCTTCGC,-0.205
16,TCTTTACA,0.445
17,CTCGTAGA,-0.0578
18,GCATTGAC,0.0683
19,GTGAAGCA,-0.113
20,AAGGGCCT,-0.136
21,GAAATACA,0.346
22,ACGATGTG,0.19
23,AATGTACT,0.186
24,CACAAACG,0.241
25,ATATGTGA,0.234

row,Sequence,PBM E-score
1,GACTCTGA,-0.12
2,ACATGTCA,0.402
3,CACACAGC,0.201
4,ATTCTACA,0.371
5,TAATTAGA,0.167
6,TCTGTACA,0.258
7,CGGTGCGA,-0.141
8,CTCCATCC,-0.1
9,ATTGTACG,0.123
10,ATGTACTG,0.351
11,ATGTTTTC,0.421
12,AGACCTGC,-0.0816
13,CGATTTTA,0.081
14,TCCATGAA,0.043
15,AATACAAG,0.386
16,AGGTGTAG,0.0925
17,ACGTAATA,0.431
18,ATCAACAA,0.306
19,CTGAATTC,0.0173
20,TTACACAA,0.478
21,AACTGCGT,0.257
22,AATGTAAT,0.461
23,CGTGGCTC,-0.209
24,GCGAAACC,0.104
25,CCCGTGGA,-0.176

row,Sequence,PBM E-score
1,TCCTGCAA,-0.15
2,AATAACTG,0.0798
3,CGTAATAA,0.378
4,CCAGTGAC,-0.125
5,CGTACCTA,-0.0874
6,CACGTGTC,0.25
7,GGAGGCTA,-0.325
8,AGAATGGG,-0.307
9,CAACGGTC,-0.0538
10,AAAACAGA,0.137
11,CGTGTTAA,0.481
12,CCGTAAAG,0.0757
13,CGCCACCG,-0.296
14,CATTTACA,0.442
15,CCGAATGC,-0.125
16,ACACGCCA,0.311
17,GACATGCC,0.212
18,AAATACGT,0.246
19,ATGTAATC,0.478
20,GAACACGA,0.287
21,CTCTGTAA,0.195
22,ATTCTGCA,-0.0444
23,AACATGCC,0.388
24,CTGCGTAC,0.186
25,ATAAAGAA,0.0809

row,Sequence,PBM E-score
1,CGAATCGC,-0.169
2,CAACACAA,0.35
3,AGCAAGTC,-0.0673
4,CACGCCCC,0.0158
5,CTATGGAC,-0.125
6,ACACGTTG,0.35
7,AAACACCA,-0.0494
8,GCTCCAGA,-0.207
9,CCAGGCAG,-0.272
10,GACACGTA,0.293
11,ATGAGAAA,0.0401
12,CCCATGTC,0.161
13,CACAGAGA,0.0962
14,AGCATCCC,-0.348
15,CTACACTC,0.145
16,AATATTAG,0.0923
17,CACACACG,0.279
18,CTTGAATC,-0.0387
19,ACGTAAAA,0.388
20,ACCCTAAT,-0.101
21,TGTTAAAA,0.43
22,GTAGACGA,0.17
23,GAGGCAGA,-0.265
24,ATGTAAGC,0.374
25,ATGTAGAG,0.376

row,Sequence,PBM E-score
1,ACACACAT,0.379
2,CAATGTAC,0.217
3,GAACATAA,0.191
4,ATTAAAAA,0.249
5,AAGTAGTC,0.0858
6,AGCGTTGG,-0.0565
7,ACATATTA,0.389
8,GTTGTACA,0.424
9,GGATTACC,-0.00329
10,ACTTGGAA,-0.144
11,ACACGCTA,0.414
12,GCCATGTA,0.457
13,GCACATAA,0.12
14,ACATACAT,0.421
15,ACCGGTCT,-0.25
16,AGTACTAA,0.173
17,ACACAGCA,0.358
18,GGGGAGTA,-0.225
19,CCATGACC,-0.348
20,AGTGGATG,-0.0671
21,GTATTATA,0.318
22,ATGGTAGA,0.079
23,ATGTAGAA,0.43
24,CACATGAC,0.267
25,TATTTACA,0.463

row,Sequence,PBM E-score
1,AGCTGTTA,0.0595
2,AATCCTTG,0.103
3,AGGAAAGG,-0.238
4,CAATACAC,0.431
5,CGAAACTC,-0.242
6,TCGCCTCA,-0.118
7,ACGGCCAC,-0.128
8,ATTGATGG,0.08
9,GTACACAA,0.373
10,GGTTTAGA,-0.168
11,ATGTATGA,0.296
12,GATGTTAC,0.304
13,CGCGTTAA,0.427
14,ACGTGTCG,0.308
15,AGCATGTA,0.458
16,ACACGATA,0.433
17,AGGAAACC,-0.0996
18,GCAAAACC,-0.272
19,ACAATTAT,0.214
20,GTGCTCAA,0.197
21,ACGCGTTA,0.342
22,AGGTACAA,0.21
23,GCATTAGA,0.0569
24,AAGACGAT,0.0721
25,CCCAATGC,-0.198

row,Sequence,PBM E-score
1,GCGCCAGA,-0.138
2,CCCTTTAC,0.134
3,GACACGAC,0.394
4,AACGATCT,-0.0798
5,GTATGTCA,0.352
6,AACACGCT,0.387
7,ACATGATC,0.426
8,CGTAACGC,0.193
9,AGACTAAA,-0.0357
10,CACATAAC,0.242
11,CCTGTTAA,0.288
12,AATACCCT,-0.0975
13,AATGATAT,0.0696
14,ACAATTAA,0.214
15,AACATTGC,0.191
16,AGTGCAGG,-0.159
17,GACATATA,0.163
18,ATGTCATG,0.388
19,ACGCAAAA,0.145
20,CATAACAC,0.397
21,CACACCGC,-0.0386
22,ATGAGGTA,0.136
23,AGTGTTCG,0.089
24,GGCCATGA,-0.217
